Source: PubChem (Center for Chemical Genomics, University of Michigan)
This excerpt belongs to a sample that is enriched for hits.
Dicer processing = blocks human Dicer maturation of pre-miR-21; z-score at 25 µM; Q9UPY3; cat-ELCCA pre-miR-21 Dicer processing, chemiluminescence; stronger effect = higher value; 47,000 compounds, 6% hits; in the data active = z-score above about 3, passing the limit was not always enough;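 also: plate controls were vehicle for no effect and no enzyme for full effect; higher signal means more uncleaved substrate so more Dicer inhibition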
Target sequence (Q9UPY3 whole entry, looked up): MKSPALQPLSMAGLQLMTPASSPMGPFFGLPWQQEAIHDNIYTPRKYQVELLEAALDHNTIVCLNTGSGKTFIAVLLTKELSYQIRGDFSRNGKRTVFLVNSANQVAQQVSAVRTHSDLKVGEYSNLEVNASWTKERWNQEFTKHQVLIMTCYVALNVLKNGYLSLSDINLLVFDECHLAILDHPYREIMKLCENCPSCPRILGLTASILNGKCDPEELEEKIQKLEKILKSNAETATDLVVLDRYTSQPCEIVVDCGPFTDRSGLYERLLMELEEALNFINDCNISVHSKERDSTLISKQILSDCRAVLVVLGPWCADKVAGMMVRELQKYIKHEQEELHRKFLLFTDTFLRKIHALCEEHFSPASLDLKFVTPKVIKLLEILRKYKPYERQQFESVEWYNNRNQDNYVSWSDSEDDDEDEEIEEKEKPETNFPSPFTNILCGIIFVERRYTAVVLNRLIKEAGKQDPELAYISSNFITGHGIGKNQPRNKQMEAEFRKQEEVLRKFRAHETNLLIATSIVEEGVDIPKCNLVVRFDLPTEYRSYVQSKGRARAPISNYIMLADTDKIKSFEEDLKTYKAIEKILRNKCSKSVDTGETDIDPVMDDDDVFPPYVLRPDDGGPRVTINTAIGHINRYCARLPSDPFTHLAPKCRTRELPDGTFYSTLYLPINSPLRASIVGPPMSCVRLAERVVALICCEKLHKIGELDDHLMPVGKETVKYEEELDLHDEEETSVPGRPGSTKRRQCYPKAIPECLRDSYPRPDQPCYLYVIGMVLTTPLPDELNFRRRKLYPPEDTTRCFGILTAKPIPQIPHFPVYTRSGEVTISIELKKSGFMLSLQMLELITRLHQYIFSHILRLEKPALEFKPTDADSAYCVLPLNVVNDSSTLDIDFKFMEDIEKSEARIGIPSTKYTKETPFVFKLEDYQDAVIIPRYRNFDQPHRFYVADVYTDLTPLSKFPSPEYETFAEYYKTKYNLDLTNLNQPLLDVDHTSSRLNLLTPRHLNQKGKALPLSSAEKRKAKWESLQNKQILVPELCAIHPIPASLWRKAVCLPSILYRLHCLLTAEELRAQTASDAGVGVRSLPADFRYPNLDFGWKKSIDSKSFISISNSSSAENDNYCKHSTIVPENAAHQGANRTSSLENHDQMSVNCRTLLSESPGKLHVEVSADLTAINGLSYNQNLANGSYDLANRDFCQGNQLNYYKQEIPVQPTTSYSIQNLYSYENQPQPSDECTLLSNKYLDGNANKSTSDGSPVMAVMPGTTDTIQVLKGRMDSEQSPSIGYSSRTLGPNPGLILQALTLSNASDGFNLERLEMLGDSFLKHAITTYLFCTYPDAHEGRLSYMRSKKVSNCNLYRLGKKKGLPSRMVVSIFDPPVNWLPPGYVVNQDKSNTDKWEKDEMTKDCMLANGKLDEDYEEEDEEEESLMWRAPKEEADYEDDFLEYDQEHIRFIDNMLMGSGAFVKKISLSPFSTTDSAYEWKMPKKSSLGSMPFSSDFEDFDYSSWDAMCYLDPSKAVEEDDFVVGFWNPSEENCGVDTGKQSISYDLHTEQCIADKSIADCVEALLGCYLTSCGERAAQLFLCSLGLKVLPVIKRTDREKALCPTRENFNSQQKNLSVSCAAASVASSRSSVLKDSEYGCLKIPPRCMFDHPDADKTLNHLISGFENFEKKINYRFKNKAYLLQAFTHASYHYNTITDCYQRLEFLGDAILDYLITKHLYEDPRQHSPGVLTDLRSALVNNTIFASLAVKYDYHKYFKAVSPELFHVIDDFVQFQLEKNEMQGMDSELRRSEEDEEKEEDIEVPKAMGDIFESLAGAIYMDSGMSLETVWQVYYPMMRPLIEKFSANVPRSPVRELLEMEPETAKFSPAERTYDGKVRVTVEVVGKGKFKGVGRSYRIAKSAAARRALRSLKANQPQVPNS
Starred values were filed as active, the others as inactive.

SMILES | Dicer processing
CCOC(=O)c1c(C)oc2ccc(OC(=O)N3CCOCC3)cc12 | 1.5
Cc1ccc2oc(-c3ccc(Br)cc3)cc(=O)c2c1 | 0.77
Cc1ccc(-c2nc(NC(=O)C3CC3)sc2C)cc1Cl | 2
O=C(Nc1ccc(O)cc1)c1cc2n(n1)C(C(F)(F)F)CC(c1ccco1)N2 (stereo not given) | 1.2
CCCCC(Nc1ncnc2ccc(Br)cc12)C(=O)O (stereo not given) | 3.9*
O=C(CSc1nnnn1-c1ccccc1)Nc1nsc(-c2ccc(Cl)cc2)n1 | 2.4
CC1Oc2ccc(C(=O)CCC(=O)O)cc2N(C)C1=O (stereo not given) | -1.1
CS/C(=C(/C#N)S(=O)(=O)C(C)C)N1CCCC1 | -1.2
COc1cc(C2/C(=C(/O)c3ccc(C)cc3)C(=O)C(=O)N2CC(C)O)ccc1O (stereo not given) | -1.2
COc1nccc(C(F)(F)F)c1C(=O)Nc1c(C)cccc1C | 2.6
CCOC(=O)CN1C(=O)N(CC(=O)c2ccccc2)C(c2ccccc2)(c2ccccc2)C1=O | -0.93
O=C1OC2(O)C3C4C=CC(C4)C3C(=O)N2c2ccccc21 (stereo not given) | 4.9*
Cc1c(Cl)cccc1S(=O)(=O)N1CCCN(c2nc3ccc(Cl)cc3s2)CC1 | -0.8
CSc1sc(C(=O)NNC(=O)c2ccc(Cl)cc2)c2c1C1(CCC2)SCCS1 | 0.18
COC(=O)c1ccc(Oc2nc(C)cc(N)n2)cc1 | 0.86
CC(C)c1nc2sc3c(NCCCN(C)C)ncnc3c2c2c1CCCC2 | 0.29
Cc1nc2ncccn2c1-c1csc(Nc2ccc(O)cc2)n1 | 9.1
NN/C(=N\S(=O)(=O)c1ccc(-n2nc(C(F)(F)F)cc2-c2cccs2)cc1)N1CCCC1 | -1.8
Cc1cc(C)n(C2=NCCN2S(=O)(=O)c2cc(C(F)(F)F)cc(C(F)(F)F)c2)n1 | 1.1
Cc1ccc(S(=O)(=O)Nc2ccc(O)c(Br)c2)cc1 | 1.4
O=C1CC(c2ccccc2)CC(=O)N1c1ccccc1 | -4
COc1cc(/C=N/N=C2/SC(CC(=O)O)C(=O)N2C)cc(OC)c1OC (stereo not given) | 2.5
CCCOC(=O)C1=C(C)NC2=C(C(=O)CCC2)C1c1ccco1 (stereo not given) | -1.2
COc1cc2nc(-c3ccccc3)oc(=O)c2cc1OC | -0.18
CCCc1cc(-c2n[nH]c(C)c2-c2ccc(C(=O)OCC)o2)c(O)cc1O | 3.9*
SMILES | Dicer processing
O=C(NC(=S)NNc1ncc(C(F)(F)F)cc1Cl)c1ccccc1 | -2.2
COc1ccc(C2CC(=O)C3=C(C2)NC(C)=C(C(=O)OCC(C)C)C3c2ccc3c(c2)OCO3)cc1 (stereo not given) | -0.15
O=C(CC1NCCCNC1=O)Nc1cc(Cl)ccc1Cl (stereo not given) | -0.79
CC(=O)N1N=C(c2ccc(Br)cc2)OC1c1ccc([N+](=O)[O-])s1 (stereo not given) | -2.5
CSc1ccc(C2C(C(=O)OCCOc3ccccc3)=C(C)NC3=C2C(=O)CC(C)(C)C3)cc1 (stereo not given) | 2.9
Oc1ccc2ccccc2c1C1Nc2cccc3cccc(c23)N1 | -0.25
c1ccc(NCCNc2ccccc2)cc1 | 0.57
O=C(O)CCCNS(=O)(=O)c1ccc(Cl)cc1 | 1.2
CC(=O)/C(N=Nc1c(F)cccc1F)=C(\C)O | 3.4*
C/C(=N\OC(=O)c1ccc(Cl)cc1)c1ccn(S(=O)(=O)c2ccc(Cl)cc2)c1 | 11*
O=C(CSC1=NCCCCC1)c1ccccc1 | -0.52
O=C(Cn1cc(C(=O)c2ccco2)c2ccccc21)NCc1cccs1 | -1.1
COCc1nc(-c2ccccn2)[nH]c(=O)c1CC1CC1 | 0.08
CC1(c2csc(Nc3ccccc3Cl)n2)CCC(=O)O1 (stereo not given) | 1.6
N#CCC(=O)NNC(=S)NC1CC2C=CC1C2 (stereo not given) | -3.7
COC(=O)C1c2ccccc2Oc2ccccc21 | -0.31
Cc1ccc2nc(NC3=NCN(Cc4ccc5c(c4)OCO5)CN3)nc(C)c2c1 | 0.55
Cc1sc2nc(SCC(=O)NCc3ccccn3)[nH]c(=O)c2c1C | 1.3
CCN(CC)c1ccc(C2C3=C(CC(C)(C)CC3=O)Nc3ncnn32)cc1 (stereo not given) | 2.2
CN(C)/C=C(\C(=O)c1ccccc1Cl)c1nnnn1-c1ccccc1 | -0.28
COCCCNC(=S)NNC(=S)Nc1ccccc1 | 3.6*
CC1(C)COCCN1C(=O)c1ccc(Cl)cc1 | -0.32
CC1CC(NC(=S)NC2CC3CC2C2C=CCC32)CC(C)(C)C1 (stereo not given) | 3.1*
CN(C)/C=N/S(=O)(=O)c1ccc(-n2nc(C(F)(F)F)cc2-c2cccs2)cc1 | -3.1
COc1ccc(Nc2sc(C(C)=O)cc2[N+](=O)[O-])cc1 | 1.4
SMILES | Dicer processing
COCCOC(=O)C1=C(C)NC2=C(C(=O)CCC2)C1c1ccccc1OC(C)C (stereo not given) | -0.24
Cc1cc(C)nc(Nc2ncc(O)n2-c2ccc(C)c(C)c2)n1 | 3.6*
CS(=O)(=O)c1ccc2nc(NC(=O)c3cc4ccccc4o3)sc2c1 | 4.2*
CCOC(=O)c1c(NC(=O)CCC(=O)OC)sc2c1CCCC2 | -1.2
O=c1[nH]nc(-c2ccccc2)nc1Cc1ccc(Cl)cc1 | -3.2
O=C(O)CCSc1nc2ccccc2[nH]1 | -1.6
CSc1cccc(NC(=S)NN/C(=N\S(=O)(=O)c2ccccc2)N2CCCC2)c1 | -0.11
O=c1[nH]nc(-c2cc(C(F)(F)F)cc(C(F)(F)F)c2)c2ccccc12 | 0.15
COc1cccc2c(OC(C)=O)coc12 | 2.3
Cc1ccc(C(=O)NN(C)c2cnn(-c3ccc(F)c(Cl)c3)c(=O)c2Cl)cc1 | -2.1
CCCOc1ccccc1C1C(C(=O)OC(C)C)=C(C)Nc2nnnn21 (stereo not given) | -0.05
O=c1oc(/C=C/c2ccccc2)nc2sc3c(c12)CCC3 | 4.8*
CC(C(=O)Nc1c(F)cccc1F)N1CCN(c2nccc(C(F)(F)F)n2)CC1 (stereo not given) | -1.1
Cc1noc(C(F)(F)F)c1C(=O)O/N=C(\N)c1ccc(Cl)cc1 | 0.52
Cc1cc(C)n2ncc(/C(N)=N/O)c2n1 | -0.45
CSc1ccc(/C=C/c2nc(=O)c3ccccc3o2)cc1 | 1.2
COc1ccc(COC(=O)C2=C(C)NC3=C(C(=O)CC(C)(C)C3)C2c2ccc(OC)cc2)cc1 (stereo not given) | 3.5*
O=C1C2ON(c3ccccc3)C(c3ccco3)C2C(=O)N1Cc1ccccc1 (stereo not given) | 4.1*
N#Cc1cnc(SCc2ccc(Cl)cc2)nc1N | 0.28
CCCCNc1nc(-c2ccc(-c3ccccc3)cc2)cs1 | -0.27
CCCN1C(=O)C(O)(CC(=O)c2c(C)coc2C)c2ccccc21 (stereo not given) | 0.41
O=C(Nc1ccc2oc(-c3cccc4ccccc34)nc2c1)c1ccc([N+](=O)[O-])o1 | 1.7
Nc1nc(Nc2ccccc2)sc1C(=O)c1ccc(F)cc1 | 1.7
O=[N+]([O-])c1cccc(-c2noc(CSC3=NCCN3Cc3ccccc3)n2)c1 | -0.63
COc1cc(C2c3c(oc4ccccc4c3=O)C(=O)N2Cc2ccccc2Cl)ccc1O (stereo not given) | 3.2*
CCOC(=O)c1c(C)oc2ccc(OCC(N)=O)cc12 | 3
O=C(Nc1ccc(O)cc1)c1cc2nc3c(c(C(F)(F)F)n2n1)CCc1ccccc1-3 | 3.2*
O=C(/C=C/S/C=C/C(=O)c1ccc(F)cc1)c1ccc(F)cc1 | -0.81
N#CC1=C(SCC(=O)NC2CCCCC2)NC(=O)CC1c1ccc(F)cc1 (stereo not given) | -0.22
